# Measured values as given in PubChem BioAssay (NCI).
# The panel holds about 83,000 compounds, 20% with a hit somewhere; the sample as a whole holds those more often.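 Treatment: one concentration, 48 hours, 96-well format. Scoring: percent growth, with anything below 10 considered active.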 Activity calls are given as the source filed them.
# System: HL-60(TB) leukemia
# Assay: NCI-60 one-dose screen, 48 h (100 = growth as untreated, 0 = no growth, -100 = all killed)
# Conditions: 10 µM unless noted
row,SMILES,growth
1,COc1cc(Cc2cc(OC)c(O)c(OC)c2)cc(OC)c1O,44% (inactive)
2,CCNc1cc(S(=O)(=O)O)ccc1C,93.8% (inactive)
3,O=C(/C=C/c1ccccc1)CC(c1ccccc1)N1CCOCC1 (stereo not given),70.7% (inactive)
4,COc1cc(/C=C2\CCC/C(=C\c3cc(CN4CCOCC4)c(O)c(OC)c3)C2=O)cc(CN2CCOCC2)c1O,4.24% (active)
5,O=C1CS/C(=N/c2nnc(-c3ccc(O)cc3)s2)N1,98.8% (inactive)
6,C=CC1=C(C)C2=NC1=CC1=NC(=CC3=C(C)C4=C(O)C(C(=O)O)C(=C5NC(=C2)C(C)C5CCC(=O)O)C4=N3)C(CC)=C1C (stereo not given),89.4% (inactive)
7,COc1ccc(/C=C2\CN(C(=O)CCN3CCC(=NO)CC3)C/C(=C\c3ccc(OC)cc3)C2=O)cc1,-14.4% (active)
8,COc1cccc(C(=O)NCCNc2cc(-c3cn(-c4ccccc4)nc3-c3cccc(OC)c3)ccn2)c1,41.5% (inactive)
9,C=C(C)[C@@H]1CC[C@]2(C(=O)NC3CCCCC3)CC[C@]3(C)[C@H](CC[C@@H]4[C@@]5(C)CCCNC(C)(C)[C@@H]5CC[C@]43C)[C@@H]12,23.7% (inactive)
10,OCc1cccc2ccccc12,93.5% (inactive)
11,Cc1nc2scc(-c3ccccc3)n2c(=O)c1CCO,112% (inactive)
12,Cc1ccc(/C=C/C(=O)Nc2ncc(Cc3ccc(F)cc3)s2)o1,2.75% (active)
13,COc1ccc(C2CC(c3cc(OC)c(OC)c(OC)c3)=NN2)cc1 (stereo not given),60.1% (inactive)
14,COc1cc(C2C3=C(COC3=O)N(CCO)c3cc4c(cc32)OCCO4)cc(OC)c1OC (stereo not given),-21.8% (active)
15,CN1CCN(c2ccc3nc(-c4ccc5nc(-c6ccc(C(F)(F)F)cc6)[nH]c5c4)[nH]c3c2)CC1,23.9% (inactive)
16,O=C(/C=C/c1ccc(Cl)cc1)c1ccccc1,99.9% (inactive)
17,CN(C)C1CCN(C(=O)c2ccc(NC(=O)Nc3ccc(-c4nc(N5CCOCC5)c5cccn5n4)cc3)cc2)CC1,4.58% (active)
18,O=CNCCc1ccccc1,87.6% (inactive)
19,COc1ccc2c(c1)C=CC(C#N)N2C(=O)c1ccccc1 (stereo not given),-24.7% (active)
20,Cc1ccc2c(c1)C(=O)C(c1c(-c3[nH]c(=O)c4ccc(C)cc4c3O)c(O)c3ccccc3c1O)=NC2=O,8.93% (active)

row,SMILES,growth
1,COC(=O)C1Cc2ccccc2CN1C(=O)c1ccc2c(c1)Cc1ccccc1-2 (stereo not given),13.4% [50 µM] (inactive)
2,Oc1cccc2oc(=S)[nH]c12,121% (inactive)
3,CC(C)N1CCN(c2ccncc2S(=O)(=O)N2CCN(C)CC2)CC1,95.7% (inactive)
4,COc1cc(-c2cc(-c3ccc(Nc4ccnc5cc(Cl)ccc45)cc3)nc(N3CCOCC3)n2)cc(OC)c1OC,68.2% (inactive)
5,COc1ccc2c(c1)c(=O)oc1c(C)c(OCC(C)=O)ccc12,110% (inactive)
6,c1ccc2cc(C[n+]3ccn(CCCCCCCCCCCCn4cc[n+](Cc5ccc6ccccc6c5)c4)c3)ccc2c1,-69.5% (active)
7,O=C1C=CC(=O)N1c1ccc2c(c1)Cc1cc(F)ccc1-2,63% (inactive)
8,CCCC(CCC)NCC(O)c1cc(-c2ccc(C(F)(F)F)cc2)nc(C(F)(F)F)c1 (stereo not given),-46.3% (active)
9,COc1cc(Cl)ccc1C,107% (inactive)
10,O=c1[nH]nc(-c2ccc(Cl)cc2)cc1Cc1ccccc1,77% (inactive)
11,CC1=C[C@H]2c3c(c(O)c(O)c4oc5c(C)cccc5c(=O)c34)[C@H](c3cc(O)c(O)c4oc5c(C)cccc5c(=O)c34)[C@H]2C(C)(C)C1,-14.5% (active)
12,S=c1[nH]nc(CSc2ncnc3c2c(-c2ccccc2)cn3-c2ccc(Cl)cc2)o1,101% (inactive)
13,CC[n+]1c(C)ccc2cc(C)ccc21,87% (inactive)
14,Cc1ccc2nc(CN(CCN(Cc3nc4ccc(C)cc4[nH]3)Cc3nc4ccc(C)cc4[nH]3)Cc3nc4ccc(C)cc4[nH]3)[nH]c2c1,-67.7% (active)
15,C/C(=C\CCc1ccsc1)CC/C=C(\C)CCCN1CCSCC1,67.7% (inactive)
16,N=C(N)c1ccc(-c2ccc(-c3ccc(Cl)c(Cl)c3)o2)nc1,15.1% (inactive)
17,c1c[nH]c(CNC2CCCCC2)c1,263% (inactive)
18,C=C1C(=O)O[C@H]2[C@H]1CC/C(COC(=O)c1c[nH]c3ccccc13)=C\CC[C@@]1(C)O[C@@H]21,-25.9% (active)
19,COc1ccc2c(ccc[n+]2C)c1,132% (inactive)
20,COc1ccc2nccc(/C=C/c3ccnc4ccc(OC)cc34)c2c1,63.5% (inactive)
